Many of the other results were omitted from the sample, so hits are more common in it than they were.
CHX counter = counter-screen for Shiga toxin inhibitors: cycloheximide protein synthesis inhibition; cell reporter, cycloheximide protein synthesis inhibition counterscreen; 300,000 compounds, 12% hits; max response, %; in the data active means max response mostly above about 13%, no sharp cut-off; inactive means mostly below about 14%; further: read at 38.3 µM for the half of the compounds with a filed dose; 0% is about no effect
Shiga inhibitor = Shiga toxin inhibition; Vero cells, Shiga toxin protein synthesis inhibition reporter; inhibition, % at 38.7 µM; 290,000 compounds, 9.2% hits; AID 2315; in the data active means inhibition mostly above about 28%, no sharp cut-off; inactive means mostly below about 43%; further: 0% is about no effect
Tb PYK inh = inhibitors of Trypanosoma brucei pyruvate kinase; TbPYK enzyme, Kinase-Glo Plus ATP luminescence, 45 min; Potency, µM (titrated, usually from 76.8 µM), inactives show at the top dose activity, negative = inhibition, usual class: inhibitors; 410,000 compounds, 0.12% hits; further: potency means the concentration at half of the fitted maximal effect; on the % scale 0 is the no-effect control and ±100 the full control effect; nearly all actives have a fitted effect of over 50% in size
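In this concentration-response screen, enzyme-free wells defined baseline while DMSO plates tracked drift. Each reaction combined TbPYK, substrate, compound and 130 uM ADP for 45 min at room temperature. Kinase-Glo Plus luminescence gave the signal.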
LmPK inhibitor = blocks Leishmania mexicana pyruvate kinase activity | Q27686 | purified LmPK, Kinase-Glo ATP luminescence, 1 h | Potency, µM (titrated, usually from 57.5 µM), inactives show at the highest dose activity change, negative = inhibition, usual class: inhibitors | 290,000 compounds, 0.37% hits; further: potency means the concentration at half of the fitted maximal effect; on the % scale 0 is the no-effect control and ±100 the full control effect
Target sequence (Q27686 whole entry, looked up): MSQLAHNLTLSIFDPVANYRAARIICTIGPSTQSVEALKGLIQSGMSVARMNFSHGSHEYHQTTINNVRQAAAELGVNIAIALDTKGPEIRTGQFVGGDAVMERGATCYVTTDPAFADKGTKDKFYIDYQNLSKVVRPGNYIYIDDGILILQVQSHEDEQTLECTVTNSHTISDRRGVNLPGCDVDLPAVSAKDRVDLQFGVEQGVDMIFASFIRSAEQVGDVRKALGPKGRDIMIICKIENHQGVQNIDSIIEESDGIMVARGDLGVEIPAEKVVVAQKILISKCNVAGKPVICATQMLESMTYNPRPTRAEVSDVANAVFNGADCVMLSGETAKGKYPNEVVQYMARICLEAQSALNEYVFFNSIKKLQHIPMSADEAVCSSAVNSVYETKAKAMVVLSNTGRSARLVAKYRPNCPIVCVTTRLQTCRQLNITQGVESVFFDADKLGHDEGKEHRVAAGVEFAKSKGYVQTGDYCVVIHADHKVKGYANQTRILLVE
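Screened at intermediate enzyme activity to detect both inhibitors and activators: LmPK at 0.1 nM, with a 0.5 nM enzyme column as activation reference. PEP 0.5 mM, ADP 0.1 mM; ATP detected by luminescence after 1 h.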
RE007 growth inh = less growth of the S. pombe RE007 Vpr strain | S. pombe RE007 Vpr strain, BacTiter-Glo ATP luminescence, 24 h | Potency, µM (doses to about 92.2 µM), inactives show top-dose activity change, negative = less growth, hits mostly inhibitors | 360,000 compounds, 0.21% hits | AID 651644; active means well fitted falling curve with a large enough effect; inconclusive means small, poorly fitted or top-dose-only effect; inactive means no such curve, though single readings can be large or run the other way; further: potency means the concentration at half of the fitted maximal effect; on the % scale 0 is the no-effect control and ±100 the full control effect; nearly all actives have a fitted effect of over 50% in size
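Fission yeast RE007 carrying one integrated HIV-1 vpr copy, seeded at OD 0.01 in PMG+AL medium with 23 nL pinned compound. Grown 24 h at 30 degrees; viability read by BacTiter-Glo luminescence after 5 min.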
FBPA Giardia inh = blocks Giardia fructose-bisphosphate aldolase activity; A8B2U2; purified Giardia FBPA; Potency, µM (titrated, usually from 59.6 µM), for the others: top-dose activity, negative = inhibition, actives largely listed as inhibitors; 290,000 compounds, 0.71% hits; further: potency means the concentration at half of the fitted maximal effect; on the % scale 0 is the no-effect control and ±100 the full control effect; nearly all actives have a fitted effect of over 55% in size
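40 nM FBPA preincubated 10 min at RT with compound (up to 57.5 uM final), then substrate plus GAPDH/TPI/NAD/arsenate coupling and diaphorase/resazurin added. Fluorescence read after 20 min at RT, 525/598 nm.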
* marks the source's active call; other numbers are inactive results; ? = inconclusive; / = not tested or not shown; [ ] = another dose, or the depositor's remark. Unless noted, the call rests on the fitted dose curve; in most records, active means well fitted curve in the direction sought with a large enough effect; inconclusive means small, poorly fitted or top-dose-only effect, or another doubt; inactive means no such curve, though single readings can be large; an effect the other way counts as inactive or inconclusive.

SMILES | CHX counter | Shiga inhibitor | Tb PYK inh | LmPK inhibitor | RE007 growth inh | FBPA Giardia inh
Cc1ccc(C(C)C)c(OCCSc2nc3ccccc3n2CC(O)CO)c1 (stereo unspecified) | / | / | 3% | / | / | /
O=C(Nc1cccc(F)c1)c1ccc(-c2ccccc2)s1 | / | / | -3% | / | / | /
CC(=O)NCCC(=O)N1CCCC(CNC(=O)c2ccc(-c3ccccc3)cc2)C1 (stereo unspecified) | 15* | 27 | -5% | -2% | -19% | -2%
O=C(c1cccc(C(F)(F)F)c1)C1CCCN(C(=O)CCc2cnccn2)C1 (stereo unspecified) | 2 | 7 | -2% | 5% | -21% | 0%
COc1cc2c(cc1NC(=O)c1cccc(S(=O)(=O)N(C)C)c1)oc1ccccc12 | 25* | 67* | 2% | 4% | -5% | 12%
C[C@@H]1CC2C3CCC4=CC(=O)C=C[C@]4(C)[C@@]3(F)[C@@H](O)C[C@]2(C)[C@@]1(O)C(=O)COC(=O)c1cccc(S(=O)(=O)O)c1 (stereo partly specified) | / | / | 0% | / | / | /
Fc1ccc(Cc2nnc(-c3cccs3)o2)cc1 | 33* | 43* | -4% | 0% | 7% | 6%
CN1CCN(C(=O)c2cc3c(c(-c4cccc(-c5cc6ccccc6o5)c4)n2)[C@H](CCO)N(S(=O)C(C)(C)C)C3)CC1 (stereo partly specified) | / | / | -2% | / | -22% | /
COc1ccc(-c2nc(-c3cccs3)no2)cc1 | 10 | -13 | -24% | 16µM* | -27% | 0%
Cc1ccnc(NC(=O)c2cccc3ccccc23)c1 | 49* | 77* | -1% | -6% | -28% | /
NS(=O)(=O)c1cccc(NC(=O)c2cc(=O)c3ccccc3o2)c1 | -1 | 10 | -8% | 3% | -5% | -6%
COC(=O)C1CN(C(=O)COc2cccc(C)c2C)c2ccccc2O1 (stereo unspecified) | 26* | 44 | 0% | 3% | -13% | -11%
Cc1ccc(-n2c(C(C)C)nc3oc4ccccc4c(=O)c3c2=O)cc1 | 29* | 63* | 3% | 4% | -26% | -5%
CCCCOCCCNC(=O)N[C@H](C(=O)OC)C(C)CC (stereo partly specified) | -1 | 4 | -8% | 0% | 1% | 1%
O=C(NC(=S)Nc1ccccc1Cl)c1csnn1 | 38* | 42* | 4% | 0% | -9% | -11%
C=CCN=C1N[C@@H](c2ccc(Br)cc2)C(C(=O)OC)=C(C)N1Cc1ccccc1 | -6 | 8 | / | -7% | / | -7%
Cc1cccc2c1N(CCCOc1ccccc1)C(=O)C2=O | -3 | 1 | -1% | -1% | 6% | -15%
Cc1ccccc1OCC(=O)Nc1ccccc1N1CCCCC1 | -3 | 6 | -6% | 8% | -12% | 2%
COCCCNC(=O)c1cnn(-c2ccccc2Cl)c1C1CCN(C(=O)OC(C)(C)C)CC1 | / | / | -11%[15.4 µM] | / | / | /
COc1ccc(C(=O)C2CCCN(C(=O)c3csc(SC)n3)C2)cc1F (stereo unspecified) | / | / | -7% | / | 5% | /
CCOC(=O)C1=C(C)N(c2ccc(OC)cc2)C(=O)/C1=C\c1cccs1 | 6 | 2 | 4% | 0% | 9% | -1%
COc1ccc(-c2csc(NC(=O)C3=COCCO3)n2)c(OC)c1 | / | / | 6% | / | ? | /
O=C(/C=C/c1ccccc1)NNC(=O)c1cccs1 | 23* | 38 | 2% | 1% | -5% | 4%
CC(=O)NNC(=S)NC(=O)c1ccc(C)cc1 | -2 | 5 | -7% | 2% | 11% | 1%
Cc1ccc(Nc2nnc(-c3ccc4c(c3)OCO4)o2)c(C)c1 | 32* | 62* | -20% | 6% | 2% | -19%
SMILES | CHX counter | Shiga inhibitor | Tb PYK inh | LmPK inhibitor | RE007 growth inh | FBPA Giardia inh
Cc1[nH]n(C(N)=S)c(=O)c1N=Nc1ccc(S(=O)(=O)N2CCCC2)cc1 | 19* | 23 | -9% | -1% | 0% | ?
Cc1cc(C(=O)Nc2ccc3c(c2)OCCO3)c(C)o1 | 28* | 68* | -8% | ? | -15% | -5%
NC(=O)C1CCN(C(=O)COCc2cc(-c3ccc4c(c3)OCO4)on2)CC1 | 17 | 10 | 6% | -2% | -10% | 14%
O=C(CCc1nc(-c2ccccc2)no1)NCCc1ccccc1 | 12 | -12 | 5% | -1% | -11% | 2%
O=C(O)c1ccccc1C(=O)N1N=C(c2ccccc2)CC1c1ccccc1O (stereo unspecified) | 52* | 67* | -2% | -6% | 13% | 11%
O=C(NC(O)C(=O)c1ccccc1)c1ccccn1 (stereo unspecified) | 26* | 38* | -2% | -7% | 6% | -17%
COc1ccc(-n2ccn(Cc3ccc(C)cc3)c(=O)c2=O)cc1OC | / | / | 7% | / | / | /
Cc1c(C(=O)N2CCC(N3CCSCC3)CC2)oc2c(F)cccc12 | 23* | 33 | -18% | 18% | -4% | /
CCOC(=O)c1cc(-c2ccc(F)cc2)n(CCC(=O)NCc2ccc(C)cc2)c1C | / | / | 9%[15.4 µM] | / | / | /
CCCCOc1ccc2c(c1)C(=O)c1cc(O)ccc1-2 | 29* | 93* | 2% | 3% | -27% | -16%
O=C(/C=C/c1ccc(Cl)c(Cl)c1)Nc1cccnc1 | / | / | 1% | / | 1% | /
C/C(=N\NC(=O)c1cccc(N/N=C(\C)c2ccc([N+](=O)[O-])cc2)c1)c1ccc([N+](=O)[O-])cc1 | 17* | 39* | 4% | 2% | 7% | 1%
O=C(NC(=S)Nc1nc2c(s1)CCCC2)c1ccccc1 | 58* | 95* | -7% | 4% | / | ?
COc1ccc(/C=C(\C#N)C(=O)OCC(=O)Nc2ccc(C(C)(C)C)cc2)cc1 | 11* | 21 | 8% | 2% | 8% | -14%
Cc1ccc(-n2nnc(-c3cc4ccccc4n3C)n2)cc1 | 27* | 33* | -4% | 4% | -8% | -5%
O=C(Cc1ccccc1)NCC(=O)N1CCCCC1 | 21 | 2 | 2% | -6% | 3% | -2%
COC(=O)c1ccc(/C=N/NC(=O)C(=O)NCc2ccccc2)cc1 | 8 | 9 | 0% | 5% | 4% | 1%
CCOc1ccccc1NC(=O)/C=C/c1ccccc1[N+](=O)[O-] | 45* | 6 | -3% | -4% | -1% | -2%
CN(C(=O)CSc1nnc(-c2ccc([N+](=O)[O-])cc2)o1)C1CCCCC1 | / | / | -8% | / | / | /
CCC(=O)Nc1ccc(NC(=O)c2cc3ccccc3o2)c(OC)c1 | 27* | 34* | 2% | 1% | 11% | 3%
CN(/N=C/c1cccnc1)c1cnn(-c2ccc(F)c(Cl)c2)c(=O)c1Cl | 20* | 82 | -11% | 4% | 7% | 4%
CCn1cc(C(=O)O)c(=O)c2cc(F)c(N/N=C/c3ccccc3[N+](=O)[O-])cc21 | -3 | -10 | 1% | 3% | -18% | 11%
CCN(c1ccccc1)c1ncnc2c1cnn2-c1ccccc1 | 26* | 65* | -2% | 9% | 3% | -3%

From PubChem BioAssay
